Test results published in PubChem BioAssay AID1159580 (chemical genetic matrix, 2015).
“And” between values parts separate entries of the source, which are not always exact repeats. Equal entries are not always repeated. About 2,000 (36%) of roughly 5,500 compounds were called active. Not shown: some 18% with an inconclusive outcome. Cut-off read from the data, not from the text of the source: active = normalized growth mostly below about 0.91 (no sharp cut-off); inconclusive = no clear call, values can overlap the other calls; inactive = mostly above about 0.92. This is one part of the list.

Assay: chemical genetic growth profiling, strain panel (AID 1159580);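 note: tested at 20 µM; growth read once vehicle control cultures reached saturation at 30 °C; 1 = growth at the plate median or of vehicle wells; lower values mean less growth of the strain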
Conditions: growth OD

Measured: normalized growth

CC1COc2c(N3CCN(C)CC3)c(F)cc3c(=O)c(C(=O)O)cn1c23 (stereo not drawn)
inactive: S. cerevisiae deletion strains, locus YJR066W, strain TOR1, hits give low values 0.948 | S. cerevisiae deletion strains, locus YKL009W, strain mrt4, hits give low values 1.03 | S. cerevisiae deletion strains, locus YKL068W, hits give low values 1.02 | S. cerevisiae deletion strains, locus YKL085W, strain MDH1 (second series), hits give low values 1 | S. cerevisiae deletion strains, locus YKL085W, strain MDH1, hits give low values 1 | S. cerevisiae deletion strains, locus YKL160W, strain elf1, hits give low values 0.971 | S. cerevisiae deletion strains, locus YKL190W, strain CNB1, hits give low values 1.01 | S. cerevisiae deletion strains, locus YKR001C, strain vps1, hits give low values 1.03 | S. cerevisiae deletion strains, locus YKR026C, strain gcn3, hits give low values 0.988 | S. cerevisiae deletion strains, locus YKR091W, strain srl3, hits give low values 0.984 | S. cerevisiae deletion strains, locus YLL001W, strain dnm1, hits give low values 0.958 | S. cerevisiae deletion strains, locus YLL026W, hits give low values 0.998 | S. cerevisiae deletion strains, locus YLL041C, strain sdh2, hits give low values 0.987 | S. cerevisiae deletion strains, locus YLR027C, strain aat2, hits give low values 0.997 | S. cerevisiae deletion strains, locus YLR039C, strain RIC1, hits give low values 1.03 | S. cerevisiae deletion strains, locus YLR058C, strain SHM2, hits give low values 1.01 | S. cerevisiae deletion strains, locus YLR102C, strain apc9, hits give low values 1.02 | S. cerevisiae deletion strains, locus YLR113W, strain HOG1, hits give low values 0.942 | S. cerevisiae deletion strains, locus YLR221C, strain rsa3, hits give low values 0.979 | S. cerevisiae deletion strains, locus YLR258W, strain gsy2, hits give low values 0.994 | S. cerevisiae deletion strains, locus YLR262C, strain YPT6 (second series), hits give low values 0.966 | S. cerevisiae deletion strains, locus YLR262C, strain YPT6, hits give low values 1.07 | S. cerevisiae deletion strains, locus YLR268W, strain sec22, hits give low values 1.01 | S. cerevisiae deletion strains, locus YLR320W, strain mms22, hits give low values 0.961 | S. cerevisiae deletion strains, locus YLR330W, strain CHS5, hits give low values 1.01 | S. cerevisiae deletion strains, locus YLR342W, strain FKS1 (second series), hits give low values 1 | S. cerevisiae deletion strains, locus YLR342W, strain FKS1, hits give low values 0.976 | S. cerevisiae deletion strains, locus YLR357W, strain rsc2, hits give low values 0.967 | S. cerevisiae deletion strains, locus YLR370C, strain arc18, hits give low values 0.98 | S. cerevisiae deletion strains, locus YLR371W, strain rom2, hits give low values 1.02 | S. cerevisiae deletion strains, locus YLR384C, strain iki3, hits give low values 0.965 | S. cerevisiae deletion strains, locus YLR418C, strain cdc73, hits give low values 1.02 | S. cerevisiae deletion strains, locus YML016C, strain PPZ1, hits give low values 1 | S. cerevisiae deletion strains, locus YML032C, strain rad52, hits give low values 1.01 | S. cerevisiae deletion strains, locus YML120C, strain ndi1, hits give low values 0.984 | S. cerevisiae deletion strains, locus YML124C, strain tub3, hits give low values 1.01 | S. cerevisiae deletion strains, locus YMR058W, strain fet3, hits give low values 0.985 | S. cerevisiae deletion strains, locus YMR078C, strain ctf18, hits give low values 1.01 | S. cerevisiae deletion strains, locus YMR125W, strain sto1, hits give low values 0.981 | S. cerevisiae deletion strains, locus YMR129W, hits give low values 0.99 | S. cerevisiae deletion strains, locus YMR205C, strain PFK2, hits give low values 0.959 | S. cerevisiae deletion strains, locus YMR223W, strain ubp8, hits give low values 1.02 | S. cerevisiae deletion strains, locus YMR231W, strain pep5, hits give low values 0.981 | S. cerevisiae deletion strains, locus YMR307W, strain GAS1, hits give low values 1.09 | S. cerevisiae deletion strains, locus YNL067W, strain RPL9B, hits give low values 1 | S. cerevisiae deletion strains, locus YNL071W, strain lat1, hits give low values 0.987 | S. cerevisiae deletion strains, locus YNL128W, strain TEP1, hits give low values 1.03 | S. cerevisiae deletion strains, locus YNL153C, strain GIM3, hits give low values 1.05 | S. cerevisiae deletion strains, locus YNL183C, strain NPR1, hits give low values 0.928 | S. cerevisiae deletion strains, locus YNL197C, strain WHI3, hits give low values 1.01 | S. cerevisiae deletion strains, locus YNL209W, strain ssb2, hits give low values 0.988 | S. cerevisiae deletion strains, locus YNL224C, strain SQS1, hits give low values 1.01 | S. cerevisiae deletion strains, locus YNL233W, strain BNI4, hits give low values 1 | S. cerevisiae deletion strains, locus YNL248C, strain rpa49, hits give low values 0.982 | S. cerevisiae deletion strains, locus YNL250W, strain rad50, hits give low values 1.01 | S. cerevisiae deletion strains, locus YNL271C, strain bni1, hits give low values 1.02 | S. cerevisiae deletion strains, locus YNL298W, strain CLA4, hits give low values 1.02 | S. cerevisiae deletion strains, locus YNL307C, strain MCK1, hits give low values 1.02 | S. cerevisiae deletion strains, locus YNL322C, strain KRE1 (second series), hits give low values 0.978 | S. cerevisiae deletion strains, locus YNL322C, strain KRE1, hits give low values 0.995 | S. cerevisiae deletion strains, locus YNR049C, strain mso1, hits give low values 0.986 | S. cerevisiae deletion strains, locus YNR052C, strain pop2, hits give low values 1.03 | S. cerevisiae deletion strains, locus YOL006C, strain TOP1, hits give low values 1.02 | S. cerevisiae deletion strains, locus YOL012C, strain htz1 1.78 | S. cerevisiae deletion strains, locus YOL147C, strain pex11, hits give low values 1.01 | S. cerevisiae deletion strains, locus YOR001W, strain rrp6, hits give low values 1.01 | S. cerevisiae deletion strains, locus YOR061W, strain CKA2, hits give low values 1.01 | S. cerevisiae deletion strains, locus YOR069W, strain VPS5, hits give low values 1 | S. cerevisiae deletion strains, locus YOR070C, strain gyp1, hits give low values 0.994 | S. cerevisiae deletion strains, locus YOR080W, strain dia2, hits give low values 0.984 | S. cerevisiae deletion strains, locus YOR083W, strain WHI5 (second series), hits give low values 1.02 | S. cerevisiae deletion strains, locus YOR083W, strain WHI5, hits give low values 0.953 | S. cerevisiae deletion strains, locus YOR106W, strain vam3, hits give low values 0.971 | S. cerevisiae deletion strains, locus YOR136W, strain idh2, hits give low values 1.01 | S. cerevisiae deletion strains, locus YOR144C, strain elg1, hits give low values 1.01 | S. cerevisiae deletion strains, locus YOR184W, strain ser1, hits give low values 1.02 | S. cerevisiae deletion strains, locus YOR231W, strain MKK1, hits give low values 0.972 | S. cerevisiae deletion strains, locus YOR265W, strain rbl2, hits give low values 0.989 | S. cerevisiae deletion strains, locus YOR270C, strain vph1, hits give low values 0.965 | S. cerevisiae deletion strains, locus YOR290C, strain snf2, hits give low values 0.985 | S. cerevisiae deletion strains, locus YOR316C, strain cot1, hits give low values 1.01 | S. cerevisiae deletion strains, locus YPL051W, strain arl3, hits give low values 0.98 | S. cerevisiae deletion strains, locus YPL055C, strain LGE1, hits give low values 1.03 and 1.01 | S. cerevisiae deletion strains, locus YPL078C, strain atp4, hits give low values 0.966 | S. cerevisiae deletion strains, locus YPL106C, strain sse1, hits give low values 0.965 | S. cerevisiae deletion strains, locus YPL240C, strain hsp82, hits give low values 0.999 | S. cerevisiae deletion strains, locus YPL256C, strain CLN2, hits give low values 1 | S. cerevisiae deletion strains, locus YPR119W, strain clb2, hits give low values 1.01 | S. cerevisiae deletion strains, locus YPR141C, strain kar3, hits give low values 1.01 | S. cerevisiae deletion strains, locus YPR163C, strain tif3, hits give low values 1.01 | S. cerevisiae deletion strains, locus YPR167C, strain met16, hits give low values 1.01 | S. cerevisiae deletion strains, strain wtn01, hits give low values 1.01 | S. cerevisiae strains, strain wild type, hits give low values 1.01
